According to the OligoGym collection:

Molecular target: HOXA6
Experiment: pooled miR-30 sensor sort-seq; sequence = guide strand
Details: shRNA
Also: reference of the scale not given here.

Row | Sequence | sensor-assay potency score (higher = more potent)
1 | TATCAGAATAGAAACACGAGGC | -0.218
2 | TTGGACTGTTGGTAGAAACAAG | -1.21
3 | TGTTGGTAGAAACAAGGTGAGG | -1.56

Molecular target: HOXD12
Experiment: as above
Details: shRNA

Row | Sequence | sensor-assay potency score (higher = more potent)
4 | TTGCTGGTCGCTGAGGTTCAGC | -1.6
5 | TTAGCCTGCTCTTCGGGTCCGT | -0.755
6 | ATTTTGACTTGCTGGTCGCTGA | -0.889
7 | TTGGTGTCGTCCTTGAAGCCAG | -0.854
8 | TAGGGTTTCCGCTTCTTGCGGG | -0.0363
9 | TATTGGACAATTCCTTGCGTTT | -1.31
10 | TGTCATGTTCAAGTTGAGCGGG | -0.623
11 | TTGACTTGCTGGTCGCTGAGGT | 0.586
12 | TTTGACTTGCTGGTCGCTGAGG | -0.827
13 | TGGAGAAGTAGAAAGAGTCTGG | -0.0412

Molecular target: HOXD4
Experiment: as above
Details: shRNA

Row | Sequence | sensor-assay potency score (higher = more potent)
14 | TGCACCTTCTTCATCCAGGGGT | -0.0453
15 | TTATGATCTTTTTTCCACTTCA | -0.3
16 | TTCTTTTTCCAGTTCTAGGACT | -0.804
17 | TCGGACTGACTGTAGGCCCGGG | -0.239
18 | TAGGACTTGCTGCCGGGTGTAG | -1.46
19 | TTGGGGTCCACATACTTGGAGT | -0.994
20 | TAGTGTTGGGCAGCTTATGATC | -1.61
21 | TTTTTCCAGTTCTAGGACTTGC | -0.495
22 | TAAAATGAAATTCTTTTTCCAG | -0.413
23 | TTATGTTCTCAGTAGCTCCTGC | 0.0954
24 | ATGATCTTTTTTCCACTTCATC | -1.7

Molecular target: HP1BP3
Experiment: as above
Details: shRNA

Row | Sequence | sensor-assay potency score (higher = more potent)
25 | TATCTTCTACCTTCTCACCTAA | -0.313
26 | TTCTTCTGCAACCTTCTCTTAG | -0.784
27 | TACTGAGACACATATTTCCTGA | -0.347
28 | TTCCTCTGAACTTATGTCTGGT | 0.357
29 | TAAGATTGCATCCATCTTGGGA | -0.272
30 | TCTTCGGAAACAGAACTCCTGG | -0.507
31 | TTCGGAAACAGAACTCCTGGGC | 0.0322
32 | TAGACTGATCTTTCTCATCCTT | 0.288
33 | TTTTCGAATAGCAACCACTGAT | -0.782
34 | TTCTGAACCACAACAAAACTTC | -0.196
35 | TTGATTTCTGAACCACAACAAA | -1.61

Molecular target: HPD
Experiment: as above
Details: shRNA

Row | Sequence | sensor-assay potency score (higher = more potent)
36 | TTTGATTACATGGCTGACCACC | -0.613
37 | TGTGATGATGTCTTCGGTCTTG | 0.215
38 | TTTCTCGTCGTAGTCCACCAGG | -0.901
39 | TTGAACAGTGAGTTGAAGTTGC | 0.599
40 | TATTCCGTGTGCACCTGCGTGT | -0.504
